# Assay results taken from article PMC7862700, “An all-to-all approach to the identification of sequence-specific readers for epigenetic DNA modifications on cytosine”.
# Key:
# Test in all cases: DAPPL (digital affinity profiling via proximity ligation, sequencing); 10 mM Tris-HCl pH 7.5, 50 mM NaCl, 1 mM DTT, 4% glycerol, room temperature, 30 min; GST-TFs on glutathione beads, 16-mer random dsDNA library, 0.1% formaldehyde crosslink after washing; high values mean tight binding
# FLI1 = target: T1, FLI1 (Homo sapiens, UniProt Q01543 1-452); conditions: protein: recombinant; tags: N-terminal GST; dsDNA, one strand shown
# T1 sequence: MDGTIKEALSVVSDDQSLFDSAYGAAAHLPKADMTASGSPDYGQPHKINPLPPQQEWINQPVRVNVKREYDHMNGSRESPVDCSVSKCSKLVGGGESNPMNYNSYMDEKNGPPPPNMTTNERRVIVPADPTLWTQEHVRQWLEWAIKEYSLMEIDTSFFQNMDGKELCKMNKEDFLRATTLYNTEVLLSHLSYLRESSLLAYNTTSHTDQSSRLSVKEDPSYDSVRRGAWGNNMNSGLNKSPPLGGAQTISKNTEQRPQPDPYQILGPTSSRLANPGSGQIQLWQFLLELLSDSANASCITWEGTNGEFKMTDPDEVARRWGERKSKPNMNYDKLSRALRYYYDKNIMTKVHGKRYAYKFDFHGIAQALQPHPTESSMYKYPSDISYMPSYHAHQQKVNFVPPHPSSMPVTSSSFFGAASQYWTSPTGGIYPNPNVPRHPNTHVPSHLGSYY
# Outline: (§1)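 Pools of DNA-barcoded human transcription factors, expressed in yeast as GST fusions on glutathione beads and combined with a tag-only sample, were incubated with 200 nmole of a 16-mer random double-stranded DNA library. Incubation took 30 min at room temperature in Tris/NaCl/DTT/glycerol buffer and was followed by washing, 0.1% formaldehyde crosslinking, proximity ligation (BsaI/T4 ligase, 1 h, 37 °C), PCR amplification and sequencing on an Illumina NextSeq500. Binding signal is the ratio of a hexamer's read frequency for a factor to its frequency for the tag-only sample.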
# ELK1 = target: T2, ELK1 (Homo sapiens, UniProt P19419 1-428); conditions: protein: recombinant; tags: N-terminal GST; dsDNA, one strand shown
# T2 sequence: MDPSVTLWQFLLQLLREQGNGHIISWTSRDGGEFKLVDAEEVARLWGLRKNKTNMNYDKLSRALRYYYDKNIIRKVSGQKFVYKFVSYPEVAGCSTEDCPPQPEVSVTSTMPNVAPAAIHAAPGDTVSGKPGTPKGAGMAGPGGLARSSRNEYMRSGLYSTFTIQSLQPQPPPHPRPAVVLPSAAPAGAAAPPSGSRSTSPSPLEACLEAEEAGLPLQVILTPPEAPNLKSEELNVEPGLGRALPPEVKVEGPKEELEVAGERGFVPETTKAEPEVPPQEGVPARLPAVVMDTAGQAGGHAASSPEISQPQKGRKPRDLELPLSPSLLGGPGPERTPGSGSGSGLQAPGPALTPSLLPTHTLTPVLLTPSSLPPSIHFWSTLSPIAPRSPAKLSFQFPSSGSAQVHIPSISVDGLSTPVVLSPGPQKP
# Outline: as §1
# GABPA = target: T3, GABPA (Homo sapiens, UniProt Q06546 1-454); conditions: protein: recombinant; tags: N-terminal GST; dsDNA, one strand shown
# T3 sequence: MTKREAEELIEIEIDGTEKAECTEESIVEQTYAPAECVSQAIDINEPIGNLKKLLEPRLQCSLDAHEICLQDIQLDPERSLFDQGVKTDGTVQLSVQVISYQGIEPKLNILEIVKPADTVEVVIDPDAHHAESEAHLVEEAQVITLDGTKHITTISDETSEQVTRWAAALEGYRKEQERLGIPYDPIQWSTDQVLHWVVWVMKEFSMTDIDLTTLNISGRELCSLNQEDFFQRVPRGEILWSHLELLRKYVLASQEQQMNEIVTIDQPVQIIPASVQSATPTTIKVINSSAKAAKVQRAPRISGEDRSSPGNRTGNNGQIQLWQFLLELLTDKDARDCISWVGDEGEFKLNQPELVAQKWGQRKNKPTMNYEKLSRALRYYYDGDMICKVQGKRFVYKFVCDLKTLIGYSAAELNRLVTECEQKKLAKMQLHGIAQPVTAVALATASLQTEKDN
# Outline: as §1
# ERG = target: T4, ERG (Homo sapiens, UniProt P11308 1-479); conditions: protein: recombinant; tags: N-terminal GST; dsDNA, one strand shown
# T4 sequence: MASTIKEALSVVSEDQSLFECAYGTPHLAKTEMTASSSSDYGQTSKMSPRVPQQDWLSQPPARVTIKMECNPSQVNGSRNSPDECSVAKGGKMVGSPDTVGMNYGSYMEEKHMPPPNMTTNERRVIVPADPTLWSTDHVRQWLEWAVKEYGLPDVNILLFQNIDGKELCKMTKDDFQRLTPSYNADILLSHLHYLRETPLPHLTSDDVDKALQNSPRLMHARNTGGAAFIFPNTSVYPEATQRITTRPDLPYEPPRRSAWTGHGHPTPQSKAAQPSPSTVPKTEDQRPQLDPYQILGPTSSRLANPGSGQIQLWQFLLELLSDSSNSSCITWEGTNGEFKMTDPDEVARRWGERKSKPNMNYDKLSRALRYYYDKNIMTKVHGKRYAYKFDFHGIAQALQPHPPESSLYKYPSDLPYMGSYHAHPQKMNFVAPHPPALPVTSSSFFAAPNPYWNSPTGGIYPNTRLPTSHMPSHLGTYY
# Outline: as §1
# ELF1 = ELF1 (Homo sapiens, UniProt P32519 1-619); conditions: protein: recombinant; tags: N-terminal GST; dsDNA, one strand shown
# ELF1, sequence (P32519 whole entry): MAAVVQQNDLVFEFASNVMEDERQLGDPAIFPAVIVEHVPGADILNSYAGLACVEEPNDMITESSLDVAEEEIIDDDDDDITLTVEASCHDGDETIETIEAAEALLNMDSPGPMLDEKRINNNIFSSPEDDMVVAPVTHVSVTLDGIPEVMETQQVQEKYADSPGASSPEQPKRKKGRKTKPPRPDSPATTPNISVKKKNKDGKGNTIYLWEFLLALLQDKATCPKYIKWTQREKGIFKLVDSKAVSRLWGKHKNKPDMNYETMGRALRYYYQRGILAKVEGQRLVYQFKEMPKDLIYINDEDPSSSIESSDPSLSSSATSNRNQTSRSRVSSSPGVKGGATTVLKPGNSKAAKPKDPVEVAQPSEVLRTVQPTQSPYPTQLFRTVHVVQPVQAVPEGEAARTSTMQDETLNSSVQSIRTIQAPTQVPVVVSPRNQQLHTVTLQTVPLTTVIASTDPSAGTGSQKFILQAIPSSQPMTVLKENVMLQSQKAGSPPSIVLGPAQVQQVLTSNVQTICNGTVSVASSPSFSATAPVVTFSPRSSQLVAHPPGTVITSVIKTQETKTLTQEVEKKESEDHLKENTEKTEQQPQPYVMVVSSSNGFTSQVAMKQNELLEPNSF
# Outline: as §1
# EHF = target: T5, EHF (Homo sapiens, UniProt Q9NZC4 1-300); conditions: protein: recombinant; tags: N-terminal GST; dsDNA, one strand shown
# T5 sequence: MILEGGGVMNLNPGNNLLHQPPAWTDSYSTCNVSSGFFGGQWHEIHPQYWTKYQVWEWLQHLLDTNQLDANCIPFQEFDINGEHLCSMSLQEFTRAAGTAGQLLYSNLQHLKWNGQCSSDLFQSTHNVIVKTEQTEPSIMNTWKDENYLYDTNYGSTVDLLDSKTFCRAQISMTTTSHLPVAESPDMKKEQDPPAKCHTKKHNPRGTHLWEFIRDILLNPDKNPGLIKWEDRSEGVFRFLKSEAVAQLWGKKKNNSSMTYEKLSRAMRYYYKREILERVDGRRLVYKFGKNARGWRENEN
# Outline: as §1
# SPI1 = SPI1 (Homo sapiens, UniProt P17947 1-270); conditions: protein: recombinant; tags: N-terminal GST; dsDNA, one strand shown
# Outline: as §1
# SPIB = SPIB (Homo sapiens, UniProt Q01892 1-262); conditions: protein: recombinant; tags: N-terminal GST; dsDNA, one strand shown
# SPIB, sequence (Q01892 whole entry): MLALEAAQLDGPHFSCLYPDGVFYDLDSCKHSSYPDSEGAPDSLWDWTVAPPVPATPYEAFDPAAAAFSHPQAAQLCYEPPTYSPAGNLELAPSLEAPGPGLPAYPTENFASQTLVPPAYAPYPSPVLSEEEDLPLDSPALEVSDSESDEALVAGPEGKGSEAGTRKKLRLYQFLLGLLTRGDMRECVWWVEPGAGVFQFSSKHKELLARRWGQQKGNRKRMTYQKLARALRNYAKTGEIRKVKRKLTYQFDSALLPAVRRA
# Outline: as §1
# ELK3 = target: T6, ELK3 (Homo sapiens, UniProt P41970 1-407); conditions: protein: recombinant; tags: N-terminal GST; dsDNA, one strand shown
# T6 sequence: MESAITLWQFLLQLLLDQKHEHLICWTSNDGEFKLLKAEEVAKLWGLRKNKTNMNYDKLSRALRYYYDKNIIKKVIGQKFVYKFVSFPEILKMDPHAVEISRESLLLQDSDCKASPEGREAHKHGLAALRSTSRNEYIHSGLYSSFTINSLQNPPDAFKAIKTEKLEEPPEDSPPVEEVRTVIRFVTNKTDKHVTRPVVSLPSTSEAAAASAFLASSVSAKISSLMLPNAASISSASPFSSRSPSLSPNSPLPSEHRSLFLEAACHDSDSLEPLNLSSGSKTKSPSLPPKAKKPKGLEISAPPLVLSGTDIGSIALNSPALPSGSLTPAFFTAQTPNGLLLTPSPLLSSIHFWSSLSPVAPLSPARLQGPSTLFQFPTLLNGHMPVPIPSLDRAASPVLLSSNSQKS
# Outline: as §1
# FEV = target: T7, FEV (Homo sapiens, UniProt Q99581 1-238); conditions: protein: recombinant; tags: N-terminal GST; dsDNA, one strand shown
# T7 sequence: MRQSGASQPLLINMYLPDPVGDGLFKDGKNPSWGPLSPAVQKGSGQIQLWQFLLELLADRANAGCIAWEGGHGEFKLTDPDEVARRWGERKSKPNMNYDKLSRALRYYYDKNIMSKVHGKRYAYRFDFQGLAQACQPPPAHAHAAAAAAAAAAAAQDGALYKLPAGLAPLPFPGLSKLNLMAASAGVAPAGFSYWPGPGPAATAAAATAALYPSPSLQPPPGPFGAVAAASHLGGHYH
# Outline: as §1
# ETV5 = ETV5 (Homo sapiens, UniProt P41161 1-510); conditions: protein: recombinant; tags: N-terminal GST; dsDNA, one strand shown
# ETV5, sequence (P41161 whole entry): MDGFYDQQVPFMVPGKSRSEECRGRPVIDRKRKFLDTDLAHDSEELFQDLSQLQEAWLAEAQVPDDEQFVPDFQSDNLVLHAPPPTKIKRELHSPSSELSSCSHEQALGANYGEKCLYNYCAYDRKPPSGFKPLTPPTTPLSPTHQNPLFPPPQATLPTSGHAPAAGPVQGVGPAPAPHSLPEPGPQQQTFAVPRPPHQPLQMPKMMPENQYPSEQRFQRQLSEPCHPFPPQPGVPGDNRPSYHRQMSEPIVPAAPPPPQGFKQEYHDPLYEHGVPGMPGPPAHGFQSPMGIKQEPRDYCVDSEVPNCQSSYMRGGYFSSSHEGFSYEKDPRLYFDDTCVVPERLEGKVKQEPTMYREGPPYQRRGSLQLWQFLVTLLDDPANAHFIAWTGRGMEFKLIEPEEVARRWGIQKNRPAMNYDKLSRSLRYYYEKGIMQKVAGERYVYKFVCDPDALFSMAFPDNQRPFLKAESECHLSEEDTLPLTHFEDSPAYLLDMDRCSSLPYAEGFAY
# Outline: as §1
# HSF1 = HSF1 (Homo sapiens, UniProt Q00613 1-529); conditions: protein: recombinant; tags: N-terminal GST; chain copies: 3; dsDNA, one strand shown
# HSF1, sequence (Q00613 whole entry): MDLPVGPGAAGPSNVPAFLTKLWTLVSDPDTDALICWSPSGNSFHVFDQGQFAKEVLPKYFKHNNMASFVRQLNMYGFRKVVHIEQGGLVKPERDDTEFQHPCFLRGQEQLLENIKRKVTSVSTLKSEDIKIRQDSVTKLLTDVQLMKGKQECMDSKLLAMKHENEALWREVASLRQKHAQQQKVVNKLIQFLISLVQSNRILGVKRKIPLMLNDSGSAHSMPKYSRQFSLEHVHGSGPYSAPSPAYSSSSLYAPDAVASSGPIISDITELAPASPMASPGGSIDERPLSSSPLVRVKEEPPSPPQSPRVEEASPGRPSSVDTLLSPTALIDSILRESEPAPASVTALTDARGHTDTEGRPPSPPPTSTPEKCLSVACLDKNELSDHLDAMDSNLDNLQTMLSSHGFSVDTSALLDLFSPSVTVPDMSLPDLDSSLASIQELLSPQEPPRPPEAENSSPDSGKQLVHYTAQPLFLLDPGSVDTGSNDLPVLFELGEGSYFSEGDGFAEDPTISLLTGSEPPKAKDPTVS
# Outline: as §1
# SPIC = target: T8, SPIC (Homo sapiens, UniProt Q8N5J4 1-248); conditions: protein: recombinant; tags: N-terminal GST; dsDNA, one strand shown
# T8 sequence: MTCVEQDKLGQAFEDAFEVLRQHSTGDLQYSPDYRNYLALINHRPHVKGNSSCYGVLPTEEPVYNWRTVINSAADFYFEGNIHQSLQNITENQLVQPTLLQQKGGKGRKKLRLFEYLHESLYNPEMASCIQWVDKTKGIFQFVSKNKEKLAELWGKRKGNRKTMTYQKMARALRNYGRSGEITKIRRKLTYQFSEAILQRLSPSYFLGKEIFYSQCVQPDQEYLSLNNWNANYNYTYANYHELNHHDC
# Outline: as §1
# ELF4 = ELF4 (Homo sapiens, UniProt Q99607 1-663); conditions: protein: recombinant; tags: N-terminal GST; dsDNA, one strand shown
# ELF4, sequence (Q99607 whole entry): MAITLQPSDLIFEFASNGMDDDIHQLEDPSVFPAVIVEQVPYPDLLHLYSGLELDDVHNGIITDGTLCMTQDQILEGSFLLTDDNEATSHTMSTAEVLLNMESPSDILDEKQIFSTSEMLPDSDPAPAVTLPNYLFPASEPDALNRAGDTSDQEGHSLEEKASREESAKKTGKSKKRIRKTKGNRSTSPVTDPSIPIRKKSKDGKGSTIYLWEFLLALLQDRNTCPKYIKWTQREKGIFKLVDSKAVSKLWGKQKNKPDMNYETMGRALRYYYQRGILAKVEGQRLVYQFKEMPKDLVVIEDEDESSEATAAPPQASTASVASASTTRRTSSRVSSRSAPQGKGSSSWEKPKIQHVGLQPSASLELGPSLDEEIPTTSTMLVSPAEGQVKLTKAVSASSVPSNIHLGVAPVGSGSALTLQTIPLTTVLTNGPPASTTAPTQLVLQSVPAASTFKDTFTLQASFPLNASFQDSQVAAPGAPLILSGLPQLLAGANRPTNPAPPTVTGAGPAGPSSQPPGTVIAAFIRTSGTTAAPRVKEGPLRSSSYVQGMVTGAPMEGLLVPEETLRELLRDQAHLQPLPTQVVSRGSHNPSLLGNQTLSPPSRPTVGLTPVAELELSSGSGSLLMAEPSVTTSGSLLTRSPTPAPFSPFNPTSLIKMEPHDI
# Outline: as §1
# ELK4 = target: T9, ELK4 (Homo sapiens, UniProt P28324-2 1-405); conditions: protein: recombinant; tags: N-terminal GST; dsDNA, one strand shown
# T9 sequence: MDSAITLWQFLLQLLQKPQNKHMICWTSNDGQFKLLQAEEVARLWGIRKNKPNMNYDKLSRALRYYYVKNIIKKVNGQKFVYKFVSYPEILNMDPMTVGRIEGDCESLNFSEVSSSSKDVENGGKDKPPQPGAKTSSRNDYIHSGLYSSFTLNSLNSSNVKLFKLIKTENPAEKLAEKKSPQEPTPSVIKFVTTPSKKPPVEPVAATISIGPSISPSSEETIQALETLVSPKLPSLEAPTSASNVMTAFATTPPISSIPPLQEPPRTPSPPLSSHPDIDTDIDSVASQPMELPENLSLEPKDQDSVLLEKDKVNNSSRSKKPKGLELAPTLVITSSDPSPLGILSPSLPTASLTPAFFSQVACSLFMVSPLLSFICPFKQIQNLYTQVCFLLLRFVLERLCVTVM
# Outline: as §1
# ETV2 = target: T10, ETV2 (Homo sapiens, UniProt O00321 1-342); conditions: protein: recombinant; tags: N-terminal GST; dsDNA, one strand shown
# T10 sequence: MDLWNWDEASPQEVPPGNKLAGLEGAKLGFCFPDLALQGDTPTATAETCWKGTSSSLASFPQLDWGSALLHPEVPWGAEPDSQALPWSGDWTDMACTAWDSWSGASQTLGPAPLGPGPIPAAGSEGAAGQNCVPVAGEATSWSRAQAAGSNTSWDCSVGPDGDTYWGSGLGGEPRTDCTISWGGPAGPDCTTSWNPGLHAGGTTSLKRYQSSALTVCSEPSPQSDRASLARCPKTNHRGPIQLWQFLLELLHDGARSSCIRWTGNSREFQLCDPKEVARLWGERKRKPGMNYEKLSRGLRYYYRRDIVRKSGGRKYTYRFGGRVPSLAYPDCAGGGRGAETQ
# Outline: as §1
# ELF3 = target: T11, ELF3 (Homo sapiens, UniProt P78545 1-371); conditions: protein: recombinant; tags: N-terminal GST; dsDNA, one strand shown
# T11 sequence: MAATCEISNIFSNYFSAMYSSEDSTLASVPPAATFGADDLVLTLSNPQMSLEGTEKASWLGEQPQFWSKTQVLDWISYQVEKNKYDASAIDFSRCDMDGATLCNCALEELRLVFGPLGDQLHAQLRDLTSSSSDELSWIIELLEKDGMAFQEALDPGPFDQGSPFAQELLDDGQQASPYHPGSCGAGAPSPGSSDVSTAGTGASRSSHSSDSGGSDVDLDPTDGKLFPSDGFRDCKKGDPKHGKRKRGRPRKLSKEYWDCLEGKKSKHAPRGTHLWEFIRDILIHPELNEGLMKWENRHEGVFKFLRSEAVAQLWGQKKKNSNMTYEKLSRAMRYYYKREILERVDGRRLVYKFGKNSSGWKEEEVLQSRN
# Outline: as §1
# CRX = CRX (Homo sapiens, UniProt O43186 1-299); conditions: protein: recombinant; tags: N-terminal GST; dsDNA, one strand shown
# CRX, sequence (O43186 whole entry): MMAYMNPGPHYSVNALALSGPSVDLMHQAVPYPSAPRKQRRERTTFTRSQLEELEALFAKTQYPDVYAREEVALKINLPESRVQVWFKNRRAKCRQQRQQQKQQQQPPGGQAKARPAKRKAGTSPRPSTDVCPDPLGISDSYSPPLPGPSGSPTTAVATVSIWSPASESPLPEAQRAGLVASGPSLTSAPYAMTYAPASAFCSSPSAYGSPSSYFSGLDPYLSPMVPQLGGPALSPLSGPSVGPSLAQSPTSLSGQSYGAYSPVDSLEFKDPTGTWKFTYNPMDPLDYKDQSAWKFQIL
# Outline: as §1
# ETV1 = ETV1 (Homo sapiens, UniProt P50549 1-477); conditions: protein: recombinant; tags: N-terminal GST; dsDNA, one strand shown
# ETV1, sequence (P50549 whole entry): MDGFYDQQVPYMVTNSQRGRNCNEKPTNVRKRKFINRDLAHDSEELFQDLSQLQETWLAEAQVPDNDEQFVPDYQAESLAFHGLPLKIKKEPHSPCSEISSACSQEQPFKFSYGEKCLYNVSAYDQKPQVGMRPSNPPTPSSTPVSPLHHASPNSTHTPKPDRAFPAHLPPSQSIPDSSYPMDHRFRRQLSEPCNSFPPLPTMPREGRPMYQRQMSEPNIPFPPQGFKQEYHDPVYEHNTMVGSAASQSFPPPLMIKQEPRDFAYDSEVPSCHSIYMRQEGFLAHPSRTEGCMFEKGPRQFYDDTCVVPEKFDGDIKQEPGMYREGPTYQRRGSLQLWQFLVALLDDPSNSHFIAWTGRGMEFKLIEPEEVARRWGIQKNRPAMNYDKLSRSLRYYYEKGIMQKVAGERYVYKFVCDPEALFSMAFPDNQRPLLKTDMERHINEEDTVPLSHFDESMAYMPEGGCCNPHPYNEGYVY
# Outline: as §1
sequence,measurement,setting,value
CTCATA,binding signal,FLI1,"1.39 fold enrichment (6-mer frequency, TF over GST control)"
same,binding signal,ELK1,"1.48 fold enrichment (6-mer frequency, TF over GST control)"
same,binding signal,GABPA,"1.36 fold enrichment (6-mer frequency, TF over GST control)"
same,binding signal,ERG,"1.3 fold enrichment (6-mer frequency, TF over GST control)"
same,binding signal,ELF1,"1.38 fold enrichment (6-mer frequency, TF over GST control)"
same,binding signal,EHF,"1.27 fold enrichment (6-mer frequency, TF over GST control)"
same,binding signal,SPI1,"1.43 fold enrichment (6-mer frequency, TF over GST control)"
same,binding signal,SPIB,"1.48 fold enrichment (6-mer frequency, TF over GST control)"
same,binding signal,ELK3,"1.34 fold enrichment (6-mer frequency, TF over GST control)"
same,binding signal,FEV,"1.29 fold enrichment (6-mer frequency, TF over GST control)"
same,binding signal,ETV5,"1.37 fold enrichment (6-mer frequency, TF over GST control)"
same,binding signal,HSF1,"1.25 fold enrichment (6-mer frequency, TF over GST control)"
same,binding signal,SPIC,"1.46 fold enrichment (6-mer frequency, TF over GST control)"
same,binding signal,ELF4,"1.41 fold enrichment (6-mer frequency, TF over GST control)"
same,binding signal,ELK4,"1.35 fold enrichment (6-mer frequency, TF over GST control)"
same,binding signal,ETV2,"1.44 fold enrichment (6-mer frequency, TF over GST control)"
same,binding signal,ELF3,"1.34 fold enrichment (6-mer frequency, TF over GST control)"
same,binding signal,CRX,"1.38 fold enrichment (6-mer frequency, TF over GST control)"
same,binding signal,ETV1,"1.39 fold enrichment (6-mer frequency, TF over GST control)"
